This passage reports Potency results from PubChem BioAssay (Tox21).

A number with no mark means an inactive call. Inconclusive results are not listed. Activity calls are given as the source filed them. Unless noted, the call rests on the fitted dose curve.

Assay [1] can be described thus: Nuclear factor erythroid 2-related factor 2/antioxidant responsive element (Nrf2/ARE) small molecule agonists: qHTS cell viability counter screen in human keratinocytes (AID 1919968; active means well fitted curve in the direction sought with a large enough effect in the repeat runs; an effect the other way counts as inactive or inconclusive; further: nearly all actives have a fitted effect of over 55% in size; further: potency means the concentration at half of the fitted maximal effect). In short, it runs like this: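 HaCaT ARE reporter line, 1,500 cells/well; 5 h settle, 37 C/5% CO2; cpd in DMSO pinned; 23 h exposure; CellTiter-Fluor, 1 h; fluorescence.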
(In general: In qHTS, concentration-response curves come from the screen itself.)

A short description of assay [2]: Nuclear factor erythroid 2-related factor 2/antioxidant responsive element (Nrf2/ARE) small molecule agonists: luciferase reporter gene qHTS assay in human keratinocytes (AID 1919969). Further: nearly all actives have a fitted effect of over 35% in size. Further: potency means the concentration at half of the fitted maximal effect.
Assay [3] concerns the target KiSS-1 receptor (Homo sapiens) (UniProt Q969F8). The experiment in a line: Human kisspeptin (KISS1R) small molecule agonists, calcium flux assay in KISS1R-HEK293 cells (AID 1920064; active means well fitted curve in the direction sought with a large enough effect in the repeat runs; an effect the other way counts as inactive or inconclusive). The procedure, abridged: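 Stable human KISS1R HEK293 line; 18 h plating, 37 C/5% CO2; calcium dye 1 h 37 C; compound pin transfer; kinetic fluorescence Ex/Em 480/540, 3 min.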
A short description of assay [4]: G protein-coupled receptor (GPCR) small molecule agonists, calcium flux assay: HEK293 wild type cell line counter screen (AID 1920065). In short, it runs like this:
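Kinetic fluorescence at Ex/Em 480/540, recorded every second over 3 min, served as the read-out after compound addition. Each compound was tested at 15 concentrations in triplicate on cells pre-loaded with calcium dye for 1 h.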

The nature of assay [5]: p53 small molecule agonists, cell-based qHTS assay with rat liver microsomes (AID 1963578). The procedure, abridged:
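Agonist mode in p53RE-bla reporter cells, with compounds co-incubated 16 h at 37 C alongside 0.5 mg/mL rat liver microsomes and 0.5 mg/mL NADPH (final), followed by a 2 h LiveBLAzer detection step.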

Assay [6] can be described thus: p53 small molecule agonists, cell-based qHTS assay with human liver microsomes: qHTS cell viability counter screen (AID 1963579). Further: nearly all actives have a fitted effect of over 45% in size. Further: potency means the concentration at half of the fitted maximal effect. In short, it runs like this: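 Metabolically activated exposure: compounds, human liver microsomes and NADPH (0.5 mg/mL final apiece) were added to p53RE-bla cells seeded 5 h earlier, left 16 h at 37 C, and then assessed for viability by CellTiter-Glo luminescence.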

Assay [7] has as its target 5-hydroxytryptamine receptor 2A (Homo sapiens) (UniProt P28223). The experiment in a line: 5-hydroxytryptamine receptor 2A (HTR2A) small molecule antagonists, cell-based qHTS assay (AID 1963586). Further: nearly all actives have a fitted effect of over 45% in size. In short, it runs like this: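 Antagonist-mode intracellular calcium assay: DOI (4 nM) added after 5 min compound pre-incubation at room temperature to dye-loaded HTR2A-CHO cells. Fluorescence followed for 3 min, sampled every second.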

The target is the same in assay [8]. The experiment in a line: 5-hydroxytryptamine receptor 2A (HTR2A) small molecule agonists, cell-based qHTS assay (AID 1963587). Further: nearly all actives have a fitted effect of over 30% in size. Further: potency means the concentration at half of the fitted maximal effect. In short, it runs like this: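 CHO cells stably expressing human HTR2A, plated 18 h, loaded with calcium dye 1 h at 37 C. Agonist mode: compounds added and intracellular calcium fluorescence recorded kinetically for 2 min at 1 sec intervals.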

Assay [9] addresses Muscarinic acetylcholine receptor M1 (Homo sapiens) (UniProt P11229). The experiment in a line: Cholinergic receptor muscarinic 1 (CHRM1) small molecule antagonists, cell-based qHTS assay (AID 1963588). Further: nearly all actives have a fitted effect of over 40% in size. Further: potency means the concentration at half of the fitted maximal effect. In short, it runs like this:
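CHRM1-CHO calcium-flux assay, antagonist mode. Cells were seeded 18 h, dye-loaded 1 h at 37 C and given compound for 5 min at RT, then acetylcholine was added at 50nM. FDSS fluorescence was read 3 min; 15 concentrations, three runs.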

The target of assay [10] is D(2) dopamine receptor (Homo sapiens) (UniProt P14416). The experiment in a line: Dopamine D2 receptor (DRD2) small molecule antagonists, cell-based qHTS assay (AID 1963595; active means well fitted inhibition curve with a large enough effect in the signal ratio in the repeat runs, with a control signal flat; the % refers to the signal ratio; further: potency means the concentration at half of the fitted maximal effect). The procedure, abridged: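 HEK293 cells stably expressing DRD2, preincubated with 0.1 mM Ro20-1724 and compounds 10 min, were stimulated with 200 nM NKH477 plus 12 nM quinpirole for 30 min at room temperature; cAMP measured by HTRF (665/620 nm).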

Assay [11] can be described thus: p53 small molecule agonists, cell-based qHTS assay with rat liver microsomes: qHTS cell viability counter screen (AID 1963580). Further: nearly all actives have a fitted effect of over 45% in size. In short, it runs like this:
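Viability is assessed in parallel with the p53 reporter read: HCT-116 p53RE-bla cells receive compounds plus rat microsomes and NADPH (0.5 mg/mL final apiece), incubate 16 h at 37 C, and then CellTiter-Glo luminescence is recorded.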

Assay [12] in a line: p53 small molecule agonists, cell-based qHTS assay: qHTS cell viability counter screen (AID 1963581). Further: nearly all actives have a fitted effect of over 45% in size. The procedure, abridged: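 HCT-116 p53RE-bla cells, 4,000/well, plated 5 h before compound pin transfer; 16 h at 37 C; bla substrate 2 h RT; then CellTiter-Glo, 30 min RT, luminescence.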
In assay [13] the target is Muscarinic acetylcholine receptor M1 (Homo sapiens) (UniProt P11229). The experiment in a line: Cholinergic receptor muscarinic 1 (CHRM1) small molecule agonists, cell-based qHTS assay (AID 1963589). Further: nearly all actives have a fitted effect of over 35% in size. In short, it runs like this:
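Human M1 in stable CHO line; 18 h plating, 1 h dye load 37 C; cpd added (agonist mode); Ca2+ fluorescence kinetic read, 1 s intervals; 15 conc, 3 runs.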

A short description of assay [14]: cAMP Responsive Elements (CRE) small molecule agonists, cell-based qHTS assay (AID 1963590). In short, it runs like this:
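HEK 293T CRE-bla, 2,000 cells/well, 18 h preincubation 37 C/5% CO2; cpds (DMSO) pinned, 3 h; LiveBLAzer B/G FRET substrate, 2 h RT.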

A short description of assay [15]: cAMP Responsive Elements (CRE) small molecule antagonists, cell-based qHTS assay (AID 1963591; active means well fitted inhibition curve with a large enough effect in the signal ratio in the repeat runs, not every such curve was filed as active; the % refers to the signal ratio). The procedure, abridged:
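Beta-lactamase reporter read by FRET substrate (LiveBLAzer B/G) after 2 h at room temperature. CRE-bla HEK293T cells had received compound plus 0.25 uM (final) NKH477 for 3 h at 37 °C.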

Assay [16] deals with Beta-2 adrenergic receptor (Homo sapiens) (UniProt P07550). The experiment in a line: Adrenergic beta2 receptor (ADRB2) small molecule antagonists, cell-based qHTS assay (AID 1963592). Further: series mostly up to about 92 µM; nearly all actives have a fitted effect of over 50% in size. The procedure, abridged: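 Cells (CHO, stable ADRB2 overexpression) incubated 18-20hr at 37C; compounds added from DMSO; agonist mix (1nM isoproterenol, 100uM IBMX, 25uM Ro-20-1724) added; 0.5hr RT; d2-cAMP and anti-cAMP-cryptate added; 1hr RT; 665/615 nm read.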

Assay [17] addresses D(2) dopamine receptor (Homo sapiens) (UniProt P14416). The experiment in a line: Dopamine D2 receptor (DRD2) small molecule agonists, cell-based qHTS assay (AID 1963594). Further: nearly all actives have a fitted effect of over 35% in size. The procedure, abridged: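 HEK293 cells stably expressing human DRD2, pre-treated with PDE inhibitor Ro20-1724 (0.1 mM final) and compound 10 min at room temperature, then stimulated with NKH477 (200nM […]) for 30 min. cAMP read by HTRF (665/620 nm).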

Assay [18] in a line: p53 small molecule agonists, cell-based qHTS assay with human liver microsomes (AID 1963577).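 Further: p53 response element beta-lactamase reporter cells with liver microsomes plus NADPH.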 In short, it runs like this:
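In this qHTS, p53 response-element beta-lactamase cells receive test compound together with a microsome/NADPH activating system (0.5 mg/mL final each) and are incubated 16 h at 37 C before LiveBLAzer fluorescence detection.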

Assay [19] addresses Beta-2 adrenergic receptor (Homo sapiens) (UniProt P07550). The experiment in a line: Adrenergic beta2 receptor (ADRB2) small molecule agonists, cell-based qHTS assay (AID 1963593).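 Further: CHO cells stably overexpressing human ADRB2.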 The procedure, abridged:
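CHO cells stably over-expressing ADRB2 were plated overnight at 37C, then dosed with compounds plus a stimulation mix containing 100uM IBMX and 25uM Ro-20-1724 for 0.5hr at room temperature. cAMP was measured by HTRF competition, 1hr.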

5-hydroxytryptamine receptor 2A (Homo sapiens), sequence (P28223 whole entry, looked up): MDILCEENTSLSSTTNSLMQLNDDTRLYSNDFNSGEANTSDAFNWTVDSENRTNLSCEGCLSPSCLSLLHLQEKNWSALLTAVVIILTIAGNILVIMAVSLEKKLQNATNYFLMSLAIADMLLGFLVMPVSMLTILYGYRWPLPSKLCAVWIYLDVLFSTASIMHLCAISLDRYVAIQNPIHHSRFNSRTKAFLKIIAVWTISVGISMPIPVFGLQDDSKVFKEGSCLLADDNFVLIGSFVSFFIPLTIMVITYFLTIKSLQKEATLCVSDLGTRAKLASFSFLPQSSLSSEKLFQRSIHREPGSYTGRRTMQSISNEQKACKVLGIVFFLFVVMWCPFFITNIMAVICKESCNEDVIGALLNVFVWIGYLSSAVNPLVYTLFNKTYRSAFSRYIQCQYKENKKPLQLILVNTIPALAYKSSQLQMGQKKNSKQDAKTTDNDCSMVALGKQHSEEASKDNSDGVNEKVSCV
D(2) dopamine receptor (Homo sapiens), sequence (P14416 whole entry, looked up): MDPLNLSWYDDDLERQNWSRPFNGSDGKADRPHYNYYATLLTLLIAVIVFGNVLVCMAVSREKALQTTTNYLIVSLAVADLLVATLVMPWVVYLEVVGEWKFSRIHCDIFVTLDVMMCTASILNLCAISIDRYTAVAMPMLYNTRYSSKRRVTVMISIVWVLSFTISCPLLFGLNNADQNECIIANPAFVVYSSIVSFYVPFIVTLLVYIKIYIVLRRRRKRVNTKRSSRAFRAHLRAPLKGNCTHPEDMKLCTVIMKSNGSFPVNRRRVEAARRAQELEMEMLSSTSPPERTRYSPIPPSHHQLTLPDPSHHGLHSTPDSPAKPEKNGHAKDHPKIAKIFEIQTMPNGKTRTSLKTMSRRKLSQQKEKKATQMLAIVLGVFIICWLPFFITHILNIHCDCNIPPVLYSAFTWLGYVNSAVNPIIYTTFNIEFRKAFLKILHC
KiSS-1 receptor (Homo sapiens), sequence (Q969F8 whole entry, looked up): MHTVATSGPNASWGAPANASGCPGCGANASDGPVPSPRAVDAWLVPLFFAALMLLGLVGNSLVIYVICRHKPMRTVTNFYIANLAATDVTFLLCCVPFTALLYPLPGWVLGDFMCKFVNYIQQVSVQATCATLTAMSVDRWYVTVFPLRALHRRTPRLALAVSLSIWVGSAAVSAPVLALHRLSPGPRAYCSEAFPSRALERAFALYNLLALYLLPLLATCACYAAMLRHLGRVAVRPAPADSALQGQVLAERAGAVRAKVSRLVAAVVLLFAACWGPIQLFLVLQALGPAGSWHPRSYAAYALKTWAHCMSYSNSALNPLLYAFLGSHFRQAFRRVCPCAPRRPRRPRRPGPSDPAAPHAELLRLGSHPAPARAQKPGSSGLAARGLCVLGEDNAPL
Muscarinic acetylcholine receptor M1 (Homo sapiens), sequence (P11229 whole entry, looked up): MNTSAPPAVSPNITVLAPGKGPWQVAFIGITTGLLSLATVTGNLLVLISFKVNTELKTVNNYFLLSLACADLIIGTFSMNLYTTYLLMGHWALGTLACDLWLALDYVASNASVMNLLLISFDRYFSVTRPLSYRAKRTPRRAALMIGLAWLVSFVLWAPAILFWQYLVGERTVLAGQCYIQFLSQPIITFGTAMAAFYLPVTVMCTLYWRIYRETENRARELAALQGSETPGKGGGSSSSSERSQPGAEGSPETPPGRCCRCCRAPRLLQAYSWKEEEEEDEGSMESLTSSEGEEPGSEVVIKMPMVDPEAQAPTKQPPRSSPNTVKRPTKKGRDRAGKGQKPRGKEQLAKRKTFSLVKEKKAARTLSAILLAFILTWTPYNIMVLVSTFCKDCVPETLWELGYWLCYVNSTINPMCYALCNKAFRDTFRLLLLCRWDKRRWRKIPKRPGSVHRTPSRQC
Beta-2 adrenergic receptor (Homo sapiens), sequence (P07550 whole entry, looked up): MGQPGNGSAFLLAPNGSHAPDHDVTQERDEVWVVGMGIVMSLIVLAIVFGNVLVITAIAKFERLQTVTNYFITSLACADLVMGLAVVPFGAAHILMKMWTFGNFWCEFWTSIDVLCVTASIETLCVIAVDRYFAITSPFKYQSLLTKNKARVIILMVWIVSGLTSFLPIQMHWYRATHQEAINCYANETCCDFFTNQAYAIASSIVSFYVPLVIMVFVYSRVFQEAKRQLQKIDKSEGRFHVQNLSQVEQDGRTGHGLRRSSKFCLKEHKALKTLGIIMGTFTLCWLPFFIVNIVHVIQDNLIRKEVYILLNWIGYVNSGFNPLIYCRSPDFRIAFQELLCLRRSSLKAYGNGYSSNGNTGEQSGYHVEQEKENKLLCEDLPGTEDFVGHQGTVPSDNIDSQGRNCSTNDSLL

Regarding `O=C1C=CC(=O)N1c1ccccc1`, the Potency in [1] is 27.3 µM (active); in assay [2] it was 15.4 µM (active); in assay [6], 20.4 µM (active); in assay [8] it was 24.5 µM (active); in assay [10], 13.7 µM (active). Further, the Potency entry in [3], in assay [4], in [5], in [7] and in assay [9] was “inactive” throughout.
With `OC(C#CCN1CCCC1)(c1ccccc1)c1ccccc1`, the Potency entry in assay [1], in [2], in assay [3], in assay [4], in assay [6] and in assay [11] was “inactive” in each case. The Potency result in [12], in [7], in assay [8], in assay [13], in [14] and in assay [15] was “inactive” throughout. Besides, the Potency entry in assay [16], in [17] and in assay [10] was “inactive” each time. The Potency in [9] is 0.0065 µM (active).
Regarding `COc1ccnc(CS(=O)c2nc3ccc(OC(F)F)cc3[nH]2)c1OC` (stereo unspecified), the Potency result in assay [1], in [2], in assay [3], in assay [4], in [6] and in assay [11] was “inactive” each time. Also, the Potency result in [12], in assay [14], in assay [15], in assay [16] and in assay [17] was “inactive” throughout.
As for `O=C1NC(=O)c2cc([N+](=O)[O-])ccc21`, the Potency result in assay [1], in assay [2], in assay [4], in [18], in [5] and in [6] was “inactive” throughout. Further, the Potency result in assay [11], in assay [12], in [7], in assay [9], in assay [13] and in assay [14] was “inactive” throughout. In addition, the Potency result in assay [15], in assay [16], in assay [17] and in assay [10] was “inactive” in each case. In assay [8], the Potency is 55.4 µM (active).
Take `C=C(C)C(=O)OCCOCCOC(=O)C(=C)C`: the Potency entry in assay [1], in assay [2], in assay [3], in [6], in assay [12] and in [7] was “inactive” in each case. Further, the Potency entry in assay [8], in [9], in [13], in [16], in [19] and in assay [17] was “inactive” each time. The Potency entry in [10] was “inactive”.
On to `Fc1ccccc1`, for which the Potency result in assay [1], in assay [2], in [3], in assay [4], in assay [6] and in assay [11] was “inactive” throughout. In addition, the Potency result in [9], in [13], in assay [14], in assay [16], in [19] and in assay [17] was “inactive” in each case. The Potency entry in [10] was “inactive”.
For `CC(C)(C)CCCCCCOC(=O)c1ccccc1C(=O)OCCCCCCC(C)(C)C`, the Potency result in assay [1], in [2], in [3], in [4], in assay [6] and in assay [12] was “inactive” each time. Also, the Potency entry in assay [7], in assay [8], in assay [9], in [13], in assay [14] and in assay [15] was “inactive” throughout. Besides, the Potency entry in assay [16], in assay [19], in [17] and in assay [10] was “inactive” in each case.
